A short description of this assay: antiviral protection of cells from WNV – synthesized analogs, SAR follow-up (AID 2238). The following applies: West Nile virus CPE inhibition in cells; max CPE inhibition: measured here: maximum CPE inhibition observed, at 40 µM, stronger effect = higher value unless noted; series mostly up to 40 µM.

Active and inactive are the calls of the source. No rule for the calls is given here.

The results in this text go back to PubChem BioAssay AID2238 (Southern Research Specialized Biocontainment Screening …, 2010).

On to `COc1ccc(-c2csc(N(CCCBr)C(=O)c3ccccc3Cl)n2)cc1`, for which the max CPE inhibition is 1.23% and the result was inactive.
Regarding `CC1(O)c2cc(Br)ccc2N=C2CCCN21` (stereo unspecified), the max CPE inhibition was 1.3% [measured here: maximum CPE inhibition observed, at 0.16 µM, stronger effect = higher value] and the compound was called inactive.
For `COc1ccc(-c2csc(N(C)C(=O)c3ccccc3Cl)n2)cc1`, the max CPE inhibition is 1.16% [measured here: maximum CPE inhibition observed, at 5 µM, stronger effect = higher value] and the call was inactive.
